# Measurements reported in PubChem BioAssay (Tox21).
# “And” between values parts separate entries of the source, which are not always exact repeats. Equal entries are not always repeated. Results filed as inconclusive are left out. A number with no mark means an inactive call. The source made the active and inactive calls. Calls follow the shape of the dose curve; as a rule, active = well fitted cell-killing curve with a large enough effect in the repeat runs (not every such curve was filed as active); inconclusive = weak or mixed curves, or effect the other way; inactive = no such curve, though single readings can be large or run the other way.
# Experiment: qHTS assay to identify small molecule antagonists of the farnesoid-X-receptor (FXR) signaling pathway - cell viability counter screen (AID 743221); also: nearly all actives have a fitted effect of over 50% in size
# Settings: FXR-bla HEK293T viability, CellTiter-Glo luminescence, 16 h; series mostly up to 62.6 µM; activity change, negative = cytotoxicity: at the top concentration
# Excerpt: National Center for Advancing Translational Sciences [NCATS]
# NIH Chemical Genomics Center [NCGC]
# U.S. Environmental Protection Agency [EPA]
# National Institutes of Environmental Health Sciences [NIEHS]
# National Toxicology Program [NTP]
# U.S. Food and Drug Administration [FDA]
# The farnesoid-X-receptor (FXR), a nuclear hormone receptor, is highly expressed in liver, intestine, kidney and adrenal cortex. Natural ligands of FXR are the bile acids (Cholic acid, Chenodeoxy cholic acid etc). FXR is an important regulator of diverse metabolic pathways, including the bile acid homeostasis, lipid and glucose metabolisms. FXR regulates the expression of target genes by binding either as a monomer or as a heterodimer with the retinoid X receptor (RXR). Numerous studies have reported that FXR exerts protective function during cholestasis, diabetes, liver regeneration, and cancer. To identify compounds that inhibit FXR signaling, GeneBLAzer FXR-UAS-bla HEK 293T cell line (Invitrogen, Carlsbad, CA) containing a beta-lactamase reporter gene under the control of a UAS response element was used to screen the Tox21 10K compound library. The cytotoxicity of the Tox21 compound library against the FXR-bla cell line was tested in parallel by measuring the cell viability using CellTiter-Glo assay in the same wells.
# Tox21 Assay Protocol Summary:
# FXR-bla cells were dispensed at 5000 cells/5uL/well in 1536-well black wall/clear bottom plates using a Multidrop Combi (Thermo Fisher Scientific, Waltham, MA) dispenser. After the assay plates were incubated at 37 C and 5% CO2 for 5 h, 23 nL of compounds dissolved in DMSO, positive controls or DMSO only was transferred to the assay plate by a Pintool station (Kalypsys, San Diego, CA), followed by addition of 1 uL Chenodeoxycholic acid (50 uM, final concentration in the wells). The assay plates were incubated at 37C for 16 h. After 1 uL of LiveBLAzerTM B/G FRET substrate was added using a Bioraptr Flying Reagent Dispenser (FRD) workstation (Beckman Coulter, Indianapolis, IN), the plates were incubated at room temperature for 2 h, and fluorescence intensity was measured by an Envision plate reader (PerkinElmer, Shelton, CT). For cell viability readout that measures cytotoxicity, 4uL/well of CellTiter-Glo reagent was added into the assay plates using a Bioraptr FRD. After 30 min incubation at room temperature, the luminescence intensity in the plates was measured using a ViewLux plate reader (PerkinElmer).
# % is scaled to controls: 0 for no effect and ±100 for the full control effect; potency is read from the fitted curve at half-maximal effect.
Compound,"activity change, negative = cytotoxicity",Potency
CCc1oc2ccccc2c1C(=O)c1cc(I)c(O)c(I)c1,-15.6%,–
CC(C)(c1cc(Br)c(OCC(Br)CBr)c(Br)c1)c1cc(Br)c(OCC(Br)CBr)c(Br)c1 (stereo not given),1.4%,–
COc1cccc(OC)c1C(=O)O,-2.42%,–
COc1ccc(-c2coc3cc(O)ccc3c2=O)cc1,-6.6%,–
ClCCl,0.268%,–
Cc1ccc(O)c(O)c1,-0.111%,–
O=C(Oc1ccccc1)Oc1ccccc1,15.2%,–
CCCCC(CC)COC(=O)CCCCC(=O)OCc1ccccc1 (stereo not given),-0.0795%,–
O=C(O)c1cccc(C(F)(F)F)c1,-12.9%,–
O=C1C(c2[nH]c3ccc(S(=O)(=O)O)cc3c2O)=Nc2ccc(S(=O)(=O)O)cc21,-2.86%,–
CCCC1CCC(=O)CC1,0.574%,–
O=[N+]([O-])c1ccc(F)c(Cl)c1,0.336%,–
C=CCn1c(=O)n(CC=C)c(=O)n(CC=C)c1=O,3.38%,–
CC/C=C\CCCCCO,-10.7%,–
CC1(C)CC(O)CC(C)(C)N1,1.43% [at 81.1 µM],–
O=C(O)[C@H](O)[C@@H](O)[C@H](O[C@@H]1O[C@H](CO)[C@H](O)[C@H](O)[C@H]1O)[C@H](O)CO,0.232%,–
O=S(=O)(O)c1ccc(N=Nc2c(O)ccc3ccccc23)cc1,–,38.9 µM (active)
O=S(=O)(O)c1ccc(Nc2nc(Nc3ccc(/C=C/c4ccc(Nc5nc(Nc6ccc(S(=O)(=O)O)cc6)nc(N(CCO)CCO)n5)cc4S(=O)(=O)O)c(S(=O)(=O)O)c3)nc(N(CCO)CCO)n2)cc1,5.62%,–
O=C(O)c1cc(-c2ccc(F)cc2F)ccc1O,-13.4%,–
CCCCCCCCCCCCCC[N+](C)(C)C,–,47.3 µM (active) and 29.8 µM (active)

Compound,"activity change, negative = cytotoxicity",Potency
CC1=Nc2ccccc2C1(C)C,-4.26%,–
CC(C(=O)O)c1ccc2c(c1)[nH]c1ccc(Cl)cc12 (stereo not given),-0.406%,–
Nc1nc2c(ncn2COCCO)c(=O)[nH]1,-0.778%,–
CCn1c2ccccc2c2cc([N+](=O)[O-])ccc21,-4.08%,–
[Cu+],4.82%,–
C#Cc1ccc(-c2ccccc2F)cc1,1.36%,–
CCC(=O)OC(=O)CC,6.63%,–
Nc1cc(Cl)c(O)c(Cl)c1,4.01%,–
CCCCCCCCCCCCCCCC[N+](C)(C)CC,–,43.8 µM (active) and 29.8 µM (active)
C=C(C)C(=O)OCCCCCCCCCC,-12% [at 81.1 µM],–
CC(C)Cn1cnc2c(N)nc3ccccc3c21,9.84% [at 29.1 µM],–
CCCc1ccc(OCC(=O)N2CCN(C(=O)COc3ccc(CCC)cc3OC)CC2)c(OC)c1,4.53%,–
Cc1nc2n(c(=O)c1CCN1CCC(c3noc4cc(F)ccc34)CC1)CCCC2,3.26%,–
CC(C)(C)NSc1nc2ccccc2s1,1.49% [at 81.1 µM],–
CCC(CC)(CC(=O)Nc1cccc(/C=C/c2nc(C3CCC3)cs2)c1)C(=O)O,4.22%,–
OC[C@@H](O)[C@@H](O)CO,3.12%,–
Cc1ccc(-c2ccccc2)cc1,3.66%,–
Cc1cccc2cccnc12,3.53%,–
OC12N=C(c3ccccc3)SC1Cc1cc(Cl)ccc12 (stereo not given),-1.76%,–
Cc1ccc(O)c(N)c1,0.106%,–
